In the supplement of paper PMC10849652:
About 7,900 targets were measured; listed, in parts, are those with a hit and a random draw of the rest. About 0.6% of all pairs of compound and target were hits. Unmarked numbers belong to inactive results.

Columns and labels:
Assay in all cases: log2 fold change, soluble protein after heating vs DMSO (PISA); higher = thermal stabilisation; K562 cells, 10 uM, 30 min; active = over 0.2 and 3.5 SD of the protein, either way, in both replicates (recomputed)
[1] = compound: CON(C)C(=O)N1N=C(c2cc(F)ccc2F)S[C@@]1(CCCN)c1ccccc1 [filanesib]
Summary of the method: (§1)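 Soluble protein was defined as the supernatant after 21,000xg for 90 min. It came from K562 cells at 2×10^6 cells/mL given 10 μM compound for 30 min, heated in aliquots for 3 min across 48°C-58°C, pooled, and extracted in PBS with 0.5% NP-40 at 4°C, and was quantified by TMTpro 16plex LC-MS/MS with equalised channel sums. Thermal stability against control samples, from duplicates, is reported as log2 fold change.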

[2] = compound: COc1cc(Nc2ncc3c(n2)-c2ccc(Cl)cc2C(c2c(F)cccc2OC)=NC3)ccc1C(=O)O [alisertib]
Summary of the method: as §1

[3] = compound: COc1cc2nc(-c3cc(F)ccc3O)nc(N[C@@H]3CNC[C@H]3C(C)(C)O)c2cc1OC
Summary of the method: as §1

[4] = compound: COc1cccc2cc(-c3nc([C@H]4CC[C@H](C(=O)O)CC4)n4ncnc(N)c34)[nH]c12
Summary of the method: as §1

[5] = compound: CS(=O)(=O)CCNCc1ccc(-c2ccc3ncnc(Nc4ccc(OCc5cccc(F)c5)c(Cl)c4)c3c2)o1 [lapatinib]
Summary of the method: as §1

[6] = compound: CS(=O)(=O)c1ccc(-c2cnc(N)c(C(=O)Nc3ccccc3)n2)cc1
Summary of the method: as §1

[7] = compound: Cc1ccc(C(=O)N(CCCN)[C@@H](c2nc3cc(Cl)ccc3c(=O)n2Cc2ccccc2)C(C)C)cc1 [ispinesib]
Summary of the method: as §1

[8] = compound: CO[C@H]1C[C@@H]2CC[C@@H](C)[C@@](O)(O2)C(=O)C(=O)N2CCCC[C@H]2C(=O)O[C@H]([C@H](C)C[C@@H]2CC[C@H](n3cnnn3)[C@H](OC)C2)CC(=O)[C@H](C)/C=C(\C)[C@@H](O)[C@@H](OC)C(=O)[C@H](C)C[C@H](C)/C=C/C=C/C=C/1C [zotarolimus]
Summary of the method: as §1

[9] = compound: COc1cc(C(=O)O)ccc1NC(=O)[C@@H]1N[C@@H](CC(C)(C)C)[C@](C#N)(c2ccc(Cl)cc2F)[C@H]1c1cccc(Cl)c1F [idasanutlin]
Summary of the method: as §1

[10] = compound: COc1cc2ncnc(Nc3ccc(F)c(Cl)c3)c2cc1OCCCN1CCOCC1 [gefitinib]
Summary of the method: as §1

[11] = compound: CS(=O)(=O)N1CCN(Cc2cc3nc(-c4cccc5[nH]ncc45)nc(N4CCOCC4)c3s2)CC1 [pictilisib]
Summary of the method: as §1

[12] = compound: C[C@@H]1COCCN1C2=NC(=NC(=C2)C3(CC3)S(=O)(=O)C)C4=C5C=CNC5=CC=C4
Summary of the method: as §1

[13] = compound: C[C@H](C1=CC=C(C=C1)C(=O)NC2=C3C=CNC3=NC=C2)N
Summary of the method: as §1

[14] = compound: C[C@H](Nc1ncnc2nc[nH]c12)c1cc2cccc(Cl)c2c(=O)n1-c1ccccc1 [duvelisib]
Summary of the method: as §1

[15] = compound: Cc1cc(Nc2cc(CN3CCOCC3)c3nc(C)c(Cc4ccc(Cl)cc4F)n3n2)n[nH]1 [gandotinib]
Summary of the method: as §1

[16] = compound: Cc1cc(Nc2cc(N3CCN(C)CC3)nc(Sc3ccc(NC(=O)C4CC4)cc3)n2)n[nH]1 [tozasertib]
Summary of the method: as §1

[17] = compound: Cc1cc(SCc2sc(-c3ccc(C(F)(F)F)cc3)nc2C)ccc1OCC(=O)O
Summary of the method: as §1

[18] = compound: COC1=CC=C(C=C1)CN2C=CC3=C2C=C(C=C3)C(=O)NO
Summary of the method: as §1

[19] = compound: C[C@@H](Oc1cc(-c2cnn(C3CCNCC3)c2)cnc1N)c1c(Cl)ccc(F)c1Cl [crizotinib]
Summary of the method: as §1

[20] = compound: Cc1ccc(-n2nc(C(C)(C)C)cc2NC(=O)Nc2ccc(OCCN3CCOCC3)c3ccccc23)cc1 [doramapimod]
Summary of the method: as §1

UniProt P98171, sequence (P98171 whole entry, looked up): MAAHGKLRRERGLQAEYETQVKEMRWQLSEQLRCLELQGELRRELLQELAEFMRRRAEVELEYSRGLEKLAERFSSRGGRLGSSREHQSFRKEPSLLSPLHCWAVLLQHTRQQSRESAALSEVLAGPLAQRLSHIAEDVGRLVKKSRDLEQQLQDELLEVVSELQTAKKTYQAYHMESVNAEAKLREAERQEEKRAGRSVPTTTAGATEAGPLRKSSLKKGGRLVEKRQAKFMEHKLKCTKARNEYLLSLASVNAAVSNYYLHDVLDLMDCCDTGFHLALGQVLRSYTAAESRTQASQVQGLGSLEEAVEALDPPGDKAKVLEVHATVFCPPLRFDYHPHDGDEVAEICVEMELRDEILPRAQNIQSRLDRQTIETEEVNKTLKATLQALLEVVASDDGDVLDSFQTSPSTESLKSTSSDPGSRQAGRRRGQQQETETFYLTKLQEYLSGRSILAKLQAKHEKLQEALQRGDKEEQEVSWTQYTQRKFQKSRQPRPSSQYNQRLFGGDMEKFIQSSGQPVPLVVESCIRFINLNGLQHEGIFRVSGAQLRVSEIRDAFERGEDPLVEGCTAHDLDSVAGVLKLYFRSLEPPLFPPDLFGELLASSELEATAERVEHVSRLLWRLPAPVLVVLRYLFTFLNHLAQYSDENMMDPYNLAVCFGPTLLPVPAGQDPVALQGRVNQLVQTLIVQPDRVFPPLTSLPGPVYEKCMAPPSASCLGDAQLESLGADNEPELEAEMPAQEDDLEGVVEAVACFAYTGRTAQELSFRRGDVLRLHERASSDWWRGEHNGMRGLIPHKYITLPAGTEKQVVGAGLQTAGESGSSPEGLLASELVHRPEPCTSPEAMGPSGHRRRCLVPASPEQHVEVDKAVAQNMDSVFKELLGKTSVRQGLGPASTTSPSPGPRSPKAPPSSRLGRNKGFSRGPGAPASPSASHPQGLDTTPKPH
UniProt Q562R1, sequence (Q562R1 whole entry, looked up): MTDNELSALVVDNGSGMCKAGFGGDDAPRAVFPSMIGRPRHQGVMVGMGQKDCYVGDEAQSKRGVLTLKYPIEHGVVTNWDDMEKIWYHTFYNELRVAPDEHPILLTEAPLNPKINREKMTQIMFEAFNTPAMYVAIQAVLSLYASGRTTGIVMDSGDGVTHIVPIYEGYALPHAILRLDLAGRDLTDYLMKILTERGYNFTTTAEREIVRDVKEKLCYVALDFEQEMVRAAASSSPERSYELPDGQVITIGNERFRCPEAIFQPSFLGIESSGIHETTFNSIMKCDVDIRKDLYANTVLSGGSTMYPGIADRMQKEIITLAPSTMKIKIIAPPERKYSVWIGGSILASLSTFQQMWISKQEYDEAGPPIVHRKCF
UniProt Q8NFV4, sequence (Q8NFV4 whole entry, looked up): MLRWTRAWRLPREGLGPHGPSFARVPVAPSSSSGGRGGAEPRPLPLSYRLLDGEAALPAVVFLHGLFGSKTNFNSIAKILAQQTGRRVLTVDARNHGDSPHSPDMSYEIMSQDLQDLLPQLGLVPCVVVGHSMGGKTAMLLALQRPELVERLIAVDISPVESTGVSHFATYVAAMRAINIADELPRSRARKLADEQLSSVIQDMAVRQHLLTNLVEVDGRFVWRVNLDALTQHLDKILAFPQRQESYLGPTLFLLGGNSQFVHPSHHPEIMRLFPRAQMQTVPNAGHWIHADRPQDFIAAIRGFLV
UniProt Q9UKU0, sequence (Q9UKU0 whole entry, looked up): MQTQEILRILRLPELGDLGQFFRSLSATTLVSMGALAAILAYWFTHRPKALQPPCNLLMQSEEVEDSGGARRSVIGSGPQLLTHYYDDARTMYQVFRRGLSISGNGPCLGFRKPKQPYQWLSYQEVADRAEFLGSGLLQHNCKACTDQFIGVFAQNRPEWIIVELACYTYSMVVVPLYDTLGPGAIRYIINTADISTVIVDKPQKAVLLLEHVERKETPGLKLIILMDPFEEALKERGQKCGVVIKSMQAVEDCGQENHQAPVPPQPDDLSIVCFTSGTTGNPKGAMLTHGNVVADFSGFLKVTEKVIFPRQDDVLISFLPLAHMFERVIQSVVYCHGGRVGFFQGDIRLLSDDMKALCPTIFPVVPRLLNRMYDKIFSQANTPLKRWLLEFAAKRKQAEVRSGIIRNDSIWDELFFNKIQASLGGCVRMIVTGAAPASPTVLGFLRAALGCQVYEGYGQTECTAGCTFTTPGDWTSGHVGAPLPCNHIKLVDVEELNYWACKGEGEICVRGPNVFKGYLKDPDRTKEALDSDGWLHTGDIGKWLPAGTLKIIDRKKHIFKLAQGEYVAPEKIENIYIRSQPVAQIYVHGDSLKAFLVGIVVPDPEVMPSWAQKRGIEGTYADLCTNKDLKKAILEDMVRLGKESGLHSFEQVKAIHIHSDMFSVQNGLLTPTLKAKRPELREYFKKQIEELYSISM
UniProt Q9H6S1, sequence (Q9H6S1 whole entry, looked up): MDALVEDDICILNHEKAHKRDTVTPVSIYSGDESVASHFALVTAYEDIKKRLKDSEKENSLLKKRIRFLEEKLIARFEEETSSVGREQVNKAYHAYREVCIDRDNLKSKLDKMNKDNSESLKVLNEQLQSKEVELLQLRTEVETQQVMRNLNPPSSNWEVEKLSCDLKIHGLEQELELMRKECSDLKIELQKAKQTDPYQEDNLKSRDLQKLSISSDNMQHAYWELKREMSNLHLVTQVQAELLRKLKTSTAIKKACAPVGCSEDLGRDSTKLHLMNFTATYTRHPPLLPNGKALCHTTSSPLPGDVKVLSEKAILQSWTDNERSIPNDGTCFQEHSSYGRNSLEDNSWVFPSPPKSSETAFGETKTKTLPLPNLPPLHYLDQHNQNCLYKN
UniProt Q96KE9, sequence (Q96KE9 whole entry, looked up): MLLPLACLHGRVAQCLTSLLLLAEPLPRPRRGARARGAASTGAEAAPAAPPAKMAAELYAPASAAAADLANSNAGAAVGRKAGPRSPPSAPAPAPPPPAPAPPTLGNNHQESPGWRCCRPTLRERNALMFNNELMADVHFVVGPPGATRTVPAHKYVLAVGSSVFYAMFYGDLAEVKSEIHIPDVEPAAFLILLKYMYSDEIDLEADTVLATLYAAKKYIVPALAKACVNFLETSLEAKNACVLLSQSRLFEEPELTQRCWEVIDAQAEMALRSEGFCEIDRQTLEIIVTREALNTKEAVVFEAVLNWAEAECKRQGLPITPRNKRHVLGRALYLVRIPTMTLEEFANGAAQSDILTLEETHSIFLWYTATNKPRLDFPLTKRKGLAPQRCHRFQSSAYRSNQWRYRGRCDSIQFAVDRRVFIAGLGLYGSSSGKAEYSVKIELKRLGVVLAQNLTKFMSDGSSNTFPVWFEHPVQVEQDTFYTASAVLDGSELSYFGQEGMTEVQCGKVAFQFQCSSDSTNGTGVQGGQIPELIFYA
UniProt Q96G97, sequence (Q96G97 whole entry, looked up): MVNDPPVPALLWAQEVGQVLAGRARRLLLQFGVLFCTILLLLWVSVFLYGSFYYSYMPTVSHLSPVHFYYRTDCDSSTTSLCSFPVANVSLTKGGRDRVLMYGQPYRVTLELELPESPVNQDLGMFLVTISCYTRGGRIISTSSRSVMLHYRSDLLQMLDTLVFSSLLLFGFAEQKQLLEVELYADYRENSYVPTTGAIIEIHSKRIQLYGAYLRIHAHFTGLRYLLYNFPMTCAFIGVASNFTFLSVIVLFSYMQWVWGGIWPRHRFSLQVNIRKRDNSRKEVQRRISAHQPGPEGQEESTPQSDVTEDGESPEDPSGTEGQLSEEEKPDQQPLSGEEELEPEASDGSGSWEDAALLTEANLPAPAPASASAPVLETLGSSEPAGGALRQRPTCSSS
UniProt P54252, sequence (P54252 whole entry, looked up): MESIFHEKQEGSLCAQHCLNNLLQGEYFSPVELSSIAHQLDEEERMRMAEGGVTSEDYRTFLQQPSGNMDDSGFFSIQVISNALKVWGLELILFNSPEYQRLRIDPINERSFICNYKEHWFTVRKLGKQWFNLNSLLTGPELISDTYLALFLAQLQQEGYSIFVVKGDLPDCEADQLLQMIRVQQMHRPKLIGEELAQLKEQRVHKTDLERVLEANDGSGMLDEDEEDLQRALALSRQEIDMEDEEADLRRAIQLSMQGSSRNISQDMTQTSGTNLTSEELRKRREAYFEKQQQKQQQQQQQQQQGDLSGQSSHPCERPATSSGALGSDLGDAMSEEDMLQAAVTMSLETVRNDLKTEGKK
UniProt Q13825, sequence (Q13825 whole entry, looked up): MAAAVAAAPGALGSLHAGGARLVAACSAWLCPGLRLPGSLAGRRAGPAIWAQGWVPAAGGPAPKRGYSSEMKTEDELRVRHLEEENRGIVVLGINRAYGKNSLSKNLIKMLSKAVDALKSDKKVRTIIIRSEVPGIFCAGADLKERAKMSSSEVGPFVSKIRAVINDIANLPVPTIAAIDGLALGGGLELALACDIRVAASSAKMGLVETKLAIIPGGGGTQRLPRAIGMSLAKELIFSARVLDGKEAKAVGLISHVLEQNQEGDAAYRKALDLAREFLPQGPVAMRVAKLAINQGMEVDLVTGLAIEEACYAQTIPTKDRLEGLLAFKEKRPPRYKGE
UniProt Q9HCU9, sequence (Q9HCU9 whole entry, looked up): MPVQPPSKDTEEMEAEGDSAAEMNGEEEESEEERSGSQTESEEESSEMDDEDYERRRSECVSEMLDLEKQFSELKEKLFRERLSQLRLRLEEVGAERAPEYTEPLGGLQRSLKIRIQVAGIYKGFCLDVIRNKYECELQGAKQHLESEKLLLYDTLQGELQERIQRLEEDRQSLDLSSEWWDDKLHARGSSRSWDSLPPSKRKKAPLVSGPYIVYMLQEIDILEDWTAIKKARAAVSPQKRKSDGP
UniProt P54922, sequence (P54922 whole entry, looked up): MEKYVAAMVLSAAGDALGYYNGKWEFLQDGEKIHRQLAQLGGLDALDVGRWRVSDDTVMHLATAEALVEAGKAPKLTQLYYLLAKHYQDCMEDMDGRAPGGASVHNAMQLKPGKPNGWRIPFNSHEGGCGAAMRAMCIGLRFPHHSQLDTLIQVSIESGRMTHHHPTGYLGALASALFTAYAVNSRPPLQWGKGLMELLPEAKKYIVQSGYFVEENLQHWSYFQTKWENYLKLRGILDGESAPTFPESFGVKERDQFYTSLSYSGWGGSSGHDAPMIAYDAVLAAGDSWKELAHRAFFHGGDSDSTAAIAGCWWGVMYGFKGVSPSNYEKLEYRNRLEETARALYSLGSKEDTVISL

Row | Target | log2 fold change [1] | log2 fold change [2] | log2 fold change [3] | log2 fold change [4] | log2 fold change [5] | log2 fold change [6] | log2 fold change [7] | log2 fold change [8] | log2 fold change [9] | log2 fold change [10] | log2 fold change [11] | log2 fold change [12] | log2 fold change [13] | log2 fold change [14] | log2 fold change [15] | log2 fold change [16] | log2 fold change [17] | log2 fold change [18] | log2 fold change [19] | log2 fold change [20]
1 | ADD2 isoform 9 (UniProt P35612) | 0.043 | -0.072 | -0.053 | 0.282 | 0.04 | -0.067 | 0.04 | – | – | – | – | – | – | – | – | – | – | – | – | –
2 | ALDH9A1 (UniProt P49189) | -0.149 | -0.091 | 0.038 | 0.081 | -0.037 | 0.084 | -0.243 | -0.164 | -0.073 | 0.039 | -0.124 | 0.061 | -0.116 | 0.002 | 0.356 (active) | -0.052 | 0.045 | – | – | –
3 | BRD4 (UniProt O60885) | -0.068 | -0.064 | 0.078 | -0.003 | -0.039 | 0.081 | -0.022 | -0.253 | -0.001 | 0.152 | 0.161 | 0.288 | -0.009 | 0.207 | -0.034 | 0.033 | -0.044 | – | – | –
4 | BRMS1 (UniProt Q9HCU9) | – | -0.074 | – | 0.007 | – | – | – | – | 0.066 | – | 0.042 | -0.034 | – | 0.049 | -0.174 | -0.094 | -0.046 | – | – | –
5 | ACTBL2 (UniProt Q562R1) | 0.171 | 0.521 | -0.085 | -0.105 | -0.079 | -0.022 | -0.307 | – | 0.533 | 0.348 | -0.541 | -0.005 | – | -0.091 | -0.828 | – | -0.299 | – | – | –
6 | BAP18 isoform 3 (UniProt Q8IXM2) | – | -0.033 | – | 0.12 | – | – | – | – | – | – | -0.093 | – | – | – | 0.147 | 0.012 | – | – | – | –
7 | AUH (UniProt Q13825) | – | 0.175 | -0.036 | 0.034 | 0.056 | – | -0.069 | 0.009 | -0.074 | – | -0.071 | – | -0.105 | -0.036 | -0.127 | -0.098 | 0.135 | -0.107 | -0.301 | 0.071
8 | BRAF, A0A2R8Y8E0 | – | -0.054 | – | -0.326 | – | – | -0.223 | – | 0.221 | -0.027 | – | – | – | – | – | 0.248 | – | -0.008 | 0.262 | -0.757 (active)
9 | ACTR3B (UniProt Q9P1U1) | – | – | 0.022 | – | -0.056 | – | -0.069 | – | – | -0.213 | -0.021 | – | – | – | 0.024 | -0.02 | – | 0.407 (active) | -0.005 | 0.158
10 | ABHD11 (UniProt Q8NFV4) | – | -0.002 | 0.061 | 0.076 | -0.037 | – | 0.029 | 0.049 | -0.058 | -0.013 | 0.024 | 0.309 (active) | 0.057 | 0.144 | 0.389 (active) | -0.039 | -0.003 | -0.076 | 0.149 | 0.028
11 | ATXN3 isoform 1 (UniProt P54252) | – | -0.004 | 0.106 | 0.297 | -0.031 | – | -0.043 | -0.051 | -0.114 | -0.192 | -0.036 | – | 0.076 | – | -0.028 | -0.163 | – | 0.023 | -0.028 | 0.087
12 | ATXN7L3 isoform 2 (UniProt Q14CW9) | -0.02 | -0.191 | – | 0.035 | – | 0.001 | -0.007 | – | 0.193 | 0.052 | – | – | – | – | – | – | – | -0.158 | -0.043 | 0.169
13 | BSCL2 isoform 4 (UniProt Q96G97) | – | -0.037 | -0.248 | 0.069 | 0.048 | – | – | 0.076 | -0.132 | 0.021 | 0.126 | 0.05 | -0.007 | 0.129 | -0.086 | 0.008 | 0.111 | – | – | –
14 | BAIAP2 isoform 4 (UniProt Q9UQB8) | 0.302 | – | – | – | – | -0.112 | – | -0.184 | – | – | – | – | 0.29 | – | – | 0.042 | – | – | – | –
15 | ACSL6 isoform 1 (UniProt Q9UKU0) | -0.054 | -0.013 | – | 0.123 | – | -0.055 | -0.198 | – | – | 0.103 | 0.051 | 0.164 | – | -0.068 | -0.145 | -0.052 | 0.157 | – | – | –
16 | ADPRH (UniProt P54922) | -0.088 | -0.099 | 0.135 | -0.033 | 0.05 | 0.123 | -0.002 | – | – | 0.013 | -0.107 | 0.201 | – | – | 0.157 | -0.033 | – | 0.098 | 0.056 | -0.071
17 | BTBD6 (UniProt Q96KE9) | -0.019 | -0.058 | 0.194 | -0.186 | -0.072 | 0.117 | 0.209 | 0.062 | 0.053 | 0.03 | 0.143 | 0.033 | -0.308 | 0.125 | 0.64 | -0.105 | -0.061 | – | – | –
18 | AZI2 (UniProt Q9H6S1) | 0.006 | – | – | – | – | 0.074 | -0.019 | – | – | 0.227 | – | – | – | – | – | 0.329 | – | – | – | –
19 | ATF1 (UniProt P18846) | 0.097 | -0.101 | -0.071 | 0.006 | -0.011 | -0.004 | – | -0.51 (active) | -0.082 | 0.052 | -0.039 | 0.017 | 0.073 | – | 0.067 | 0.113 | – | – | – | –
20 | AP2S1 (UniProt M0QZ21) | – | – | – | – | – | – | – | – | – | – | – | – | – | – | – | -0.253 | – | – | – | –
21 | ARHGAP4 isoform 2 (UniProt P98171) | 0.027 | 0.166 | 0.067 | 0.028 | 0.051 | 0.023 | -0.111 | -0.012 | 0.104 | -0.211 | – | – | 0.212 | -0.202 | – | 0.105 | 0.131 | – | – | –
